# This is a sample that favours compounds with a hit; in the whole collection about 3.4% have one here.
# RE007 growth inh = less growth of the S. pombe RE007 Vpr strain; S. pombe RE007 Vpr strain, BacTiter-Glo ATP luminescence, 24 h; Potency, µM (top dose mostly 92.2 µM), inactives show at the top dose activity change, negative = less growth, most hits filed as inhibitors; 360,000 compounds, 0.21% hits; AID 651644; active means well fitted falling curve with a large enough effect; inconclusive means small, poorly fitted or top-dose-only effect; inactive means no such curve, though single readings can be large or run the other way; further: nearly all actives have a fitted effect of over 50% in size
#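 Fission yeast strain RE007, carrying one chromosomally integrated HIV-1 vpr copy, was seeded at OD 0.01 in PMG+AL medium with 23 nL pinned compound. After 24 h at 30 °C and 99% humidity, viability was read by BacTiter-Glo luminescence.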
# AmpC detergent = blocks E. coli AmpC beta-lactamase in detergent assay; AID 485294; AmpC hydrolysis of nitrocefin, absorbance 480 nm, 0.01% Triton; P00811; Potency, µM (doses to about 114 µM), for inactives: at the highest dose activity change, negative = inhibition, usual class: inhibitors; 370,000 compounds, 0.041% hits;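 further: 0% = no-compound wells and -100% = no-enzyme wells; nearly all actives have a fitted effect of over 25% in size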
# Target sequence (P00811 whole entry, looked up): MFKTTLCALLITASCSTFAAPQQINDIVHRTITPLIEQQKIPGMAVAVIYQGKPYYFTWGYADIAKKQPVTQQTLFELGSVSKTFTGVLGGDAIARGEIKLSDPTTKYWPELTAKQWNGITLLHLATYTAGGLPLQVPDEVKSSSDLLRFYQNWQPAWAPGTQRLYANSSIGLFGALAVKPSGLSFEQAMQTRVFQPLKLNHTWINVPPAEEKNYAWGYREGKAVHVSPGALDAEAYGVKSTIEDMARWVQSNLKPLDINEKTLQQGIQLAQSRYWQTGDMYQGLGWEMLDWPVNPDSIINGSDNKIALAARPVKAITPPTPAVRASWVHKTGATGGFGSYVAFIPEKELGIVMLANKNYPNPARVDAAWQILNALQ
#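 AmpC (5.3 nM in the dispensed reagent) in 20 mM phosphate pH 7.0 with 0.01% (detergent screen) or 0.0001% Triton X-100 was preincubated with compounds for 15 min at room temperature. Nitrocefin was then added from an 800 uM solution, and hydrolysis was followed at 480 nm.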
# Sm TGR block = S. mansoni TGR enzyme inhibition | Q962Y6 | purified TGR, DTNB reduction, TNB absorbance 405 nm | Potency, µM (highest dose often 114 µM), without a hit: at the highest dose activity change, negative = inhibition, hits mostly inhibitors | 360,000 compounds, 3% hits | AID 485364; further: nearly all actives have a fitted effect of over 60% in size
#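 Kinetic colorimetric format: TGR-catalysed, NADPH-driven DTNB reduction monitored via TNB absorbance. Enzyme dispensed at 20 nM; compound exposure 15 min at room temperature before reaction start.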
# AmpC no deterg = blocks E. coli AmpC beta-lactamase in detergent-free assay; Potency, µM (series often up to 57.1 µM), for the others: at the top dose activity change, negative = inhibition, most hits filed as inhibitors; 330,000 compounds, 0.52% hits; P00811; AmpC nitrocefin hydrolysis, absorbance 480 nm, 0.0001% Triton;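 further: plate controls were no compound for no effect and no enzyme for full effect; nearly all actives have a fitted effect of over 20% in size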
#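 20 mM phosphate pH 7.0 + 0.01% (detergent screen) or 0.0001% Triton X-100; 5.3 nM AmpC reagent; cpd preinc 15 min RT; nitrocefin (800 uM stock) to start; A480 q20 s × 4 min; Activity was normalised to no-enzyme and no-compound control wells.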
# Giardia FBPA inh = inhibitors of Giardia lamblia fructose-1,6-bisphosphate aldolase. A8B2U2. purified Giardia FBPA. Potency, µM (titrated, usually from 59.6 µM), without a hit: top-dose activity, negative = inhibition, usual class: inhibitors. 290,000 compounds, 0.71% hits; further: nearly all actives have a fitted effect of over 55% in size
# Target sequence (A8B2U2 whole entry, looked up): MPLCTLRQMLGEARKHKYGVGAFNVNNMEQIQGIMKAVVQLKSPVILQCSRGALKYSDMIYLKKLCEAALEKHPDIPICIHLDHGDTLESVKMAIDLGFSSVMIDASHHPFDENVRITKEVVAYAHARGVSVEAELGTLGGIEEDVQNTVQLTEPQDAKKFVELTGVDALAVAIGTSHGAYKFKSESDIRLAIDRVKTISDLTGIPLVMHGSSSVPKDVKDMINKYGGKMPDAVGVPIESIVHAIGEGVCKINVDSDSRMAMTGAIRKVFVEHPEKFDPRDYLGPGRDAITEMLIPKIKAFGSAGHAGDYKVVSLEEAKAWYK
#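 40 nM FBPA preincubated 10 min at RT with compound (up to 57.5 uM final), then substrate plus GAPDH/TPI/NAD/arsenate coupling and diaphorase/resazurin added. Fluorescence read after 20 min at RT, 525/598 nm.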
# The depositor's hits bear a star; ? = inconclusive; . = no result shown; [ ] = another dose, or the depositor's remark. Unless noted, the call rests on the fitted dose curve; in most records, active means well fitted curve in the direction sought with a large enough effect; inconclusive means small, poorly fitted or top-dose-only effect, or another doubt; inactive means no such curve, though single readings can be large; an effect the other way counts as inactive or inconclusive. Unless noted, on the % scale 0 is the no-effect control and ±100 the full control effect; potency means the concentration at half of the fitted maximal effect.
SMILES,RE007 growth inh,AmpC detergent,Sm TGR block,AmpC no deterg,Giardia FBPA inh
CCOc1ccc(C2Nc3cccc4cccc(c34)N2)cc1OC,-13%,-10%,25µM*,-34%,?
CCOC(=O)C(C)Oc1cccc2c(=O)n(CC(=O)Nc3ccc(OCC)cc3)ccc12 (centres undefined),-2%,?,-3%,-4%,1%
CCC(=O)Nc1ccc(NC(=S)NC(=O)/C=C/c2ccco2)cc1,15%,-23%,28µM*,-40%,-5%
O=C(/C=C/c1ccco1)N(c1ccccn1)c1ccccn1,2%,?,32µM*,-18%[11.4 µM],?
CCc1ccc(NC(=O)CCc2nc3sc4c(c3c(=O)[nH]2)CCCC4)cc1,5%,?,9%,-30%,.
O=C(NC12CC3CC(CC(C3)C1)C2)c1cccc([N+](=O)[O-])c1,1%,-5%,-4%,-9%,2%
O=S(=O)(c1ccc(F)cc1)N1CCN(S(=O)(=O)c2cccs2)CC1,-13%,-8%,7%,-8%,.
Cc1cc(C)c(S(=O)(=O)Nc2cc(SCC(=O)O)c(O)c3ccccc23)cc1C,-14%,-12%,8.9µM*,-46%,4µM*
O=C(CCc1ccc(S(=O)(=O)NC2CCCCC2)cc1)NCc1ccccn1,-18%,-5%,35µM*,-14%,-25%
CCS(=O)(=O)c1nc(S(=O)(=O)c2ccc(C)cc2)c(NC(C)c2ccccc2)s1 (centres undefined),.,2%,-12%,.,.
COc1cc2cc(CN(Cc3nnnn3C3CCCC3)C3CCCC3)c(=O)[nH]c2cc1OC,.,-12%,-14%,1%,2%
Cc1ccc(C(=O)N(Cc2nnc(-c3ccccc3Cl)o2)C2CC2)o1,15%,.,.,.,.
CC1Oc2ccccc2N(CC(=O)NCCc2ccccc2)C1=O (centres undefined),-20%,40µM*,-7%,-2%,6%
C=CCNc1nnc(SC2CC(=O)N(c3ccc(OC)cc3)C2=O)s1 (centres undefined),?,-12%,2.8µM*,-16%,-13%
Cc1ccc(Sc2cc(C(=O)NCCCN(C)C)c3ccccc3n2)cc1,6%,-5%,40µM*,94%,11%
CC(=O)Oc1ccc(N2C(=O)C3C4C=CC(O4)C3C2=O)cc1 (centres undefined),?,6%,7.1µM*,-17%,-7%
O=C(O)c1csc(-c2cccc(Cl)c2)n1,1%,-12%,0%,-18%,8%
CCc1cc2c3c([nH]c2cc1S(=O)(=O)N1CCC2(CC1)OCCO2)CCCC3=O,-5%,-24%,-2%,2%,8%
O=C(/C=C\c1ccco1)Oc1cccc2cccnc12,?,-5%,?,-23%,?
O=c1c(Br)ccc(Br)cc1Br,2.2µM*,.,.,.,.
COc1ccc(-c2nc(CS(=O)CC(=O)NC(C)CCc3ccccc3)c(C)o2)cc1OC (centres undefined),2%,-6%,32µM*,145%,-4%
COc1cccc(Nc2ccc3cc(S(=O)(=O)N4CCC(C)CC4)ccc3n2)c1,.,1%,8%,.,.
Cc1oc(-c2ccccc2F)nc1CS(=O)CC(=O)NC(C)C (centres undefined),.,-9%,14µM*,.,.
COc1ccc(NC(=S)Nc2ccc3nsnc3c2)cc1,-15%,?,40µM*,-21%,?
CCCCCOC(=O)Cc1c(O)c2ccccc2n(C)c1=O,-6%,-17%,4µM*,-4%,-3%
SMILES,RE007 growth inh,AmpC detergent,Sm TGR block,AmpC no deterg,Giardia FBPA inh
O=S(=O)(c1ccc2ccccc2c1)N1CCOCC1,-19%,-9%,-1%,-15%,5%
COc1ccc(N(CC(=O)N2CCCCC2)S(=O)(=O)c2ccccc2)c(OC)c1,-6%,3%,-7%,8.9µM*,13%
O=C(N/N=C/c1ccoc1)c1ccc(Cl)cc1,11%,7%,45µM*,32%,.
Fc1ccc(-c2cc(C(F)(F)F)nc(NCc3ccccc3)n2)cc1,.,19%,8%,.,.
Cc1cccc(N(Cc2ccccc2)C(=O)CCl)c1,7%,-12%,14µM*,-13%,7%
O=C(CCl)Nc1ccc(-c2ccccc2)cc1,4%,2%,4.5µM*,-1%,0%
O=C(CN1C(=O)NC2(CCCCC2)C1=O)Oc1ccc2c(C(F)(F)F)cc(=O)oc2c1,-15%,?,40µM*,-27%,.
Cc1ccc(S(=O)(=O)/C(C#N)=C/c2c[nH]c3ccccc23)cc1,13%,-4%,9%,18µM*,-4%
CC(C)NC(=O)N1CCC(N2CCN(Cc3ccc(F)cc3)C(=O)C2=O)CC1,.,9%,1%,.,.
COc1cccc(C(=O)c2cn(CC(=O)Nc3cccc(C(F)(F)F)c3)c3nc(C)ccc3c2=O)c1,.,6%,26%,.,.
O=C(NC1CC(=O)c2sccc21)c1ccc(Cl)cc1Cl (centres undefined),6%,-2%,12%,-20%,2%
COc1ccc(CCN2C(=O)CC(Cc3ccc(C)cc3)C2=O)cc1OC (centres undefined),-9%,5%,0%,65%,4%
O=C1C(Cl)=C(N2CCCCC2)C(=O)C(Cl)=C1c1cnc(N2CCCCC2)s1,-25%,-7%,0.25µM*,-52%,7.1µM*
COCCN(C(=O)c1ccco1)c1nc(-c2ccc(OC)cc2)cs1,12%,.,.,.,.
Cc1ccccc1-c1nc(CS(=O)CC(=O)NCc2ccccn2)c(C)o1 (centres undefined),1%,?,?,10%,7%
S=C(NCc1cccs1)Nc1ccccc1Cl,-9%,9%,11µM*,-14%,-3%
O=C(CCl)Nc1ccc(N=Nc2ccccc2)cc1,?,4%,40µM*,-25%,-12%
N#Cc1ccc(OCC(=O)Nc2cc(S(=O)(=O)N3CCOCC3)ccc2N2CCCC2)cc1,-1%,.,.,.,.
CCCOC(=O)Nc1nc2ccccc2o1,14%,-15%,-2%,-18%,0%
Cc1ccc(OCc2cc(C(=O)N3CCN(c4ccccc4)CC3)no2)cc1C,-13%,2%,-15%,-2%,.
CC1(C)CC(=O)C(Sc2ccccc2)=C(O)C1,6%,-13%,10µM*,-32%,-15%
O=Cc1ccc(C(=O)OCC(=O)NC(=O)Nc2ccccc2F)cc1,8%,.,.,28µM*,.
Cc1cc(Br)c(NC(=O)CN(C)CCOc2ccccc2)c(Br)c1,-9%,-4%,22%,54%,-4%
Cc1ccc2cc(CN(Cc3ccco3)S(=O)(=O)c3c(C)ccc4nsnc34)c(=O)[nH]c2c1,-11%,-1%,8.9µM*,-30%,-2%
